About 7,900 targets were measured; listed, in parts, are those with a hit and a random draw of the rest. About 0.6% of all pairs of compound and target were hits.
Experiments:
Assay in all cases: log2 fold change, soluble protein after heating vs DMSO (PISA); higher = thermal stabilisation; K562 cells, 10 uM, 30 min; active = over 0.2 and 3.5 SD of the protein, either way, in both replicates (recomputed)
[1] = compound: NC(=O)Nc1cc(-c2cccc(F)c2)sc1C(=O)N[C@H]1CCCNC1
Procedure, shortened: (§1)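 For each measurement, 10 μM compound was applied for 30 min to K562 cells at 2×10^6 cells/mL. Aliquots were heated for 3 min across 48°C-58°C, pooled, and extracted in PBS with 0.5% NP-40 at 4°C; the supernatant after 21,000xg for 90 min was soluble protein. This was quantified by TMTpro 16plex LC-MS/MS with channel sums equalised, and thermal stability was reported relative to control samples from duplicates, on a log2 fold-change scale.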

[2] = compound: NC(=O)c1cnc(N[C@@H]2CCCC[C@@H]2N)nc1Nc1cccc(-n2nccn2)c1
Procedure, shortened: as §1

[3] = compound: NC1(c2ccc(-c3nc4ccn5c(=O)[nH]nc5c4cc3-c3ccccc3)cc2)CCC1
Procedure, shortened: as §1

[4] = compound: NCC(=O)Nc1ccc(-n2nc(C(F)(F)F)cc2-c2ccc3c(ccc4ccccc43)c2)cc1
Procedure, shortened: as §1

entinostat = compound: Nc1ccccc1NC(=O)c1ccc(CNC(=O)OCc2cccnc2)cc1 [entinostat]
Procedure, shortened: as §1

vorinostat = compound: O=C(CCCCCCC(=O)Nc1ccccc1)NO [vorinostat]
Procedure, shortened: as §1

citarinostat = compound: O=C(CCCCCCNC(=O)c1cnc(N(c2ccccc2)c2ccccc2Cl)nc1)NO [citarinostat]
Procedure, shortened: as §1

silmitasertib = compound: O=C(O)c1ccc2c(c1)nc(Nc1cccc(Cl)c1)c1ccncc12 [silmitasertib]
Procedure, shortened: as §1

[5] = compound: O=C1NC(=O)C(c2cnc3ccccn23)=C1c1cn2c3c(cc(F)cc13)CN(C(=O)N1CCCCC1)CC2
Procedure, shortened: as §1

[6] = compound: c1cc(OCCN2CCCCC2)cc(-c2n[nH]c3ccc(-c4nnc[nH]4)cc23)c1
Procedure, shortened: as §1

Measured: log2 fold change

OSBP (UniProt P22059)
inactive: [1] -0.007 | [2] 0.019 | [3] -0.17 | [4] -0.036 | entinostat 0.024 | vorinostat 0.013 | citarinostat 0.03 | silmitasertib 0.014 | [5] -0.131 | [6] -0.066

NOP2 isoform 4 (UniProt P46087)
Chain of UniProt P46087 (P46087 whole entry, looked up): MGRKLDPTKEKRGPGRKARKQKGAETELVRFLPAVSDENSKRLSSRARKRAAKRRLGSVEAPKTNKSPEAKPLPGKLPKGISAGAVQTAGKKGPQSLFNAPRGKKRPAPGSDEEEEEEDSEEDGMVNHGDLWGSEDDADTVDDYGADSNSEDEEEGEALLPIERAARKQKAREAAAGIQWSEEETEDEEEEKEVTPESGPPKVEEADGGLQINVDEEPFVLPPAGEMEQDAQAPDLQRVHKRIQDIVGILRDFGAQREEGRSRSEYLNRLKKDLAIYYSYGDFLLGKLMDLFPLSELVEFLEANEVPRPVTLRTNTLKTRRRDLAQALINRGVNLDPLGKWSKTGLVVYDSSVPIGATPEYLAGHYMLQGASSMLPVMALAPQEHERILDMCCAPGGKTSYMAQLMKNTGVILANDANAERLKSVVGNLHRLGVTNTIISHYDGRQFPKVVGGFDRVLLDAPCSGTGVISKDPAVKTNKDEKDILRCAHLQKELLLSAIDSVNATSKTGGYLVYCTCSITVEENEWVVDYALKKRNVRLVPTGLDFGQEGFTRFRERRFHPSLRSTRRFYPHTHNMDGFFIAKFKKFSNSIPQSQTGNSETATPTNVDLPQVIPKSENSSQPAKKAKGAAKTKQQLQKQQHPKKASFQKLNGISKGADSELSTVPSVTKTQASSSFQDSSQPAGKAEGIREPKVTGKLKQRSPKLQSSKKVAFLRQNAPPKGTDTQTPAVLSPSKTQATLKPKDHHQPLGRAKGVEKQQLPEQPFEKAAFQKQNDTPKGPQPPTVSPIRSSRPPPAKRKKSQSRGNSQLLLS
inactive: [1] 0.205 | [2] 0.241 | [3] 0.408 | [4] 0.3 | entinostat -0.163 | vorinostat 0.014 | citarinostat -0.04 | silmitasertib 0.288 | [5] 0.344 | [6] -0.095

OXR1 (UniProt Q8N573)
inactive: [1] 0.03 | [2] 0 | [3] -0.157 | [4] -0.008 | entinostat 0.023 | vorinostat -0.029 | citarinostat 0.062 | silmitasertib -0.009 | [5] -0.044 | [6] -0.001

OTUD4 (UniProt Q01804)
inactive: [1] 0.006 | [2] 0.026 | [3] 0.071 | [4] 0.001 | entinostat -0.051 | vorinostat 0.016 | citarinostat -0.016 | silmitasertib 0.02 | [5] 0.033 | [6] -0.061

NRF1 isoform 4 (UniProt Q16656)
Chain of UniProt Q16656 (Q16656 whole entry, looked up): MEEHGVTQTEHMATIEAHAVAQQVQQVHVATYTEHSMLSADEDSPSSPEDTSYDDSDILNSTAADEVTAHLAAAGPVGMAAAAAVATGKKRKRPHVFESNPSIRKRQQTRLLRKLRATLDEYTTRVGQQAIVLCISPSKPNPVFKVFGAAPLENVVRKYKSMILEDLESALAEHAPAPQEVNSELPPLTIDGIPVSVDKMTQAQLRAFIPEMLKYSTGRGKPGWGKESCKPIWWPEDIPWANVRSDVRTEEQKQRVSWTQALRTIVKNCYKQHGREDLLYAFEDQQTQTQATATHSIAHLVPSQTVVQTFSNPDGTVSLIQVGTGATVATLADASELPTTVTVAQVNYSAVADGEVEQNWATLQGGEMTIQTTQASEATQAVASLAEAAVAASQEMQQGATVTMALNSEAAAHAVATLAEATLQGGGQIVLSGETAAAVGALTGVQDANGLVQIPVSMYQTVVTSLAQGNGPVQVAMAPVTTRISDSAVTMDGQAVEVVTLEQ
inactive: [1] 0.021 | [2] -0.088 | [3] -0.129 | [4] -0.037 | entinostat 0.056 | vorinostat 0.047 | citarinostat 0.039 | silmitasertib -0.02 | [5] -0.064 | [6] 0.04

MRPS22 (UniProt P82650)
inactive: [1] -0.008 | [2] 0.031 | [3] -0.098 | [4] 0.006 | entinostat 0.027 | vorinostat 0.131 | citarinostat 0.035 | silmitasertib -0.071 | [5] -0.069 | [6] -0.006

PAFAH1B3 (UniProt Q15102)
Chain of UniProt Q15102 (Q15102 whole entry, looked up): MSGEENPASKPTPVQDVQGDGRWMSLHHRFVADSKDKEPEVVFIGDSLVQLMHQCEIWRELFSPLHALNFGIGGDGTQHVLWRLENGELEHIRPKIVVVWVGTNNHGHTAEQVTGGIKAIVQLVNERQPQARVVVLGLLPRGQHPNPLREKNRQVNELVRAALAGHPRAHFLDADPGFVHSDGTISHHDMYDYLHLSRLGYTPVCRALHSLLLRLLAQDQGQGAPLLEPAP
inactive: [1] -0.036 | [2] -0.012 | [3] -0.066 | [4] -0.019 | entinostat 0.057 | vorinostat 0.043 | citarinostat -0.045 | silmitasertib -0.045 | [5] -0.108 | [6] -0.028

NAT14 (UniProt Q8WUY8)
Chain of UniProt Q8WUY8 (Q8WUY8 whole entry, looked up): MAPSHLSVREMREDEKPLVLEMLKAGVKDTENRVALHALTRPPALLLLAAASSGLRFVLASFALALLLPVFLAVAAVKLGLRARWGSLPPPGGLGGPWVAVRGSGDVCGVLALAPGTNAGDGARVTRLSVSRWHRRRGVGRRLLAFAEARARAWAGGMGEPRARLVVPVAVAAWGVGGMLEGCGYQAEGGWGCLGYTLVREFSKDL
inactive: [1] 0.038 | [2] -0.135 | [3] -0.108 | [4] -0.33 | entinostat -0.033 | citarinostat 0.04 | silmitasertib 0 | [5] -0.037 | [6] -0.108

MMS19 isoform 8 (UniProt Q96T76)
Chain of UniProt Q96T76 (Q96T76 whole entry, looked up): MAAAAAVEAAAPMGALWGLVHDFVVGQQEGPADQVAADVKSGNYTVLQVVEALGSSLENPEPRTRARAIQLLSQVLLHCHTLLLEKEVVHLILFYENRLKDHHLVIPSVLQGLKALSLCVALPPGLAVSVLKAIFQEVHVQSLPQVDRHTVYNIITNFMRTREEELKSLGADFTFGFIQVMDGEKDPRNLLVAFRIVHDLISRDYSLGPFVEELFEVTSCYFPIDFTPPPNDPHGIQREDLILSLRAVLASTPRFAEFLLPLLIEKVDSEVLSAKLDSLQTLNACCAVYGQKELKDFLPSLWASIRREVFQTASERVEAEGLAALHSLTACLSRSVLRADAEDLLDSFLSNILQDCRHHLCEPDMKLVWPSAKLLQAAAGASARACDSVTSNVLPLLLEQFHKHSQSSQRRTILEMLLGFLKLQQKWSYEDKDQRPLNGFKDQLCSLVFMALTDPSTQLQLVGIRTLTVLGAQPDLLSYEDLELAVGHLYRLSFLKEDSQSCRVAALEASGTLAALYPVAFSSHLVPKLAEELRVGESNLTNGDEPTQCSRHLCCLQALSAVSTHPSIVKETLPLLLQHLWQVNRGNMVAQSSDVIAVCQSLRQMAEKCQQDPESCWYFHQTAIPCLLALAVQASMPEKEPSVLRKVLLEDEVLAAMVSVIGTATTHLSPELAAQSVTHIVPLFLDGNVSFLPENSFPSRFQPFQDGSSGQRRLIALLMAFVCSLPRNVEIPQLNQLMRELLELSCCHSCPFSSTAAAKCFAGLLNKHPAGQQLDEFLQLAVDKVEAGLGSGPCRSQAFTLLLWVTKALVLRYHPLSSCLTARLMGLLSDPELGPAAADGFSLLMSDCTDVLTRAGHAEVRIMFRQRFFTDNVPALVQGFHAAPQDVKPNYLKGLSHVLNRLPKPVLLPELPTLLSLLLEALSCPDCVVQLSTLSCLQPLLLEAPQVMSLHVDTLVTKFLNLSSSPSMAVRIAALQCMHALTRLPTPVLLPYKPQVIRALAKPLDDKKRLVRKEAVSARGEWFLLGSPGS
inactive: [1] 0.01 | [2] -0.026 | [3] -0.157 | [4] -0.072 | entinostat 0.066 | vorinostat 0.017 | citarinostat 0.097 | silmitasertib 0.085 | [5] -0.003 | [6] -0.007

OAT (UniProt P04181)
Chain of UniProt P04181 (P04181 whole entry, looked up): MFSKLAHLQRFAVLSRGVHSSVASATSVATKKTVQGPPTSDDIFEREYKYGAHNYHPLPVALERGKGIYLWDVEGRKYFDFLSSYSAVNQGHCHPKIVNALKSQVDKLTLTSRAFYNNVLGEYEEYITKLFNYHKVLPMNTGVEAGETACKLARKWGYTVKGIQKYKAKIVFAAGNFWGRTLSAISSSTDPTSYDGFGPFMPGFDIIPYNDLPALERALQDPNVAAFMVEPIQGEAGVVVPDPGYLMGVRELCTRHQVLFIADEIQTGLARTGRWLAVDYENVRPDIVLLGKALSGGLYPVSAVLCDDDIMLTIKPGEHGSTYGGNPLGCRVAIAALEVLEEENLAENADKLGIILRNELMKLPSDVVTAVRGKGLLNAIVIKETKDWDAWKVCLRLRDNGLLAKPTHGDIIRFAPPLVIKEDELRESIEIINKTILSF
inactive: [1] -0.051 | [2] -0.076 | [3] -0.235 | [4] -0.058 | entinostat 0.029 | vorinostat 0.129 | citarinostat 0.131 | silmitasertib -0.036 | [5] -0.031 | [6] 0.006

NAA11 (UniProt Q9BSU3)
Chain of UniProt Q9BSU3 (Q9BSU3 whole entry, looked up): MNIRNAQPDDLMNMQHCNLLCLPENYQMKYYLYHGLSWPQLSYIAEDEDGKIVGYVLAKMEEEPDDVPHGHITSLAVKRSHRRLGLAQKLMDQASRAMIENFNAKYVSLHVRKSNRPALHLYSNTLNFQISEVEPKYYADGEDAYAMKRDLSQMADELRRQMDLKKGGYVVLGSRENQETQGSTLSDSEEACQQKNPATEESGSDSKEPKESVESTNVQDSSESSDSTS
active: entinostat 0.375
inactive: [1] 0.139 | [2] -0.048 | [3] -0.072 | [4] 0.167 | citarinostat -0.05 | silmitasertib -0.001 | [5] -0.064 | [6] -0.022

PAFAH2 (UniProt Q99487)
inactive: [1] 0.079 | [2] -0.194 | [4] 0.04 | entinostat 0.075

MYH16 (UniProt Q9H6N6)
inactive: [1] 0.467 | [2] 0.051 | [3] -0.057 | [4] 0.051 | entinostat 0.289 | vorinostat 0.291 | silmitasertib -0.044

MT-ND4 (UniProt P03905)
Chain of UniProt P03905 (P03905 whole entry, looked up): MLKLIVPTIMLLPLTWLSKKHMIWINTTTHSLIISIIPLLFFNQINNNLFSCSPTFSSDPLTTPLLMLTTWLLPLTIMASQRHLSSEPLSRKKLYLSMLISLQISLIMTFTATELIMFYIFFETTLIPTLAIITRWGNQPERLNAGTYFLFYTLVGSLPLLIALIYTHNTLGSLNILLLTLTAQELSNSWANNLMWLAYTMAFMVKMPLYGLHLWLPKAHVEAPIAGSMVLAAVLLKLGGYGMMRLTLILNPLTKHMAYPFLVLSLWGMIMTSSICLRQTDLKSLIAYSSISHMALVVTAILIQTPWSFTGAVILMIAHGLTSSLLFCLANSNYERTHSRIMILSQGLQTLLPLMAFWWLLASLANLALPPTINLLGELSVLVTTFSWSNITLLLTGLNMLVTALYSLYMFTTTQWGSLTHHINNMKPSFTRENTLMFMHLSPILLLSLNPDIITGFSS
inactive: [1] 0.052 | [2] 0.038 | [3] -0.046 | [4] -0.074 | entinostat 0.099 | vorinostat 0.261 | citarinostat 0.198 | silmitasertib -0.011 | [5] 0.088 | [6] -0.057

NAGPA (UniProt Q9UK23)
inactive: [1] 0.051 | [2] -0.045 | [3] 0.03 | entinostat 0.04 | vorinostat -0.122 | citarinostat 0.074 | silmitasertib -0.237 | [5] 0.043 | [6] -0.023

OTULIN (UniProt Q96BN8)
inactive: [1] 0.008 | [2] -0.017 | [3] -0.183 | [4] -0.093 | entinostat 0.097 | vorinostat 0.038 | citarinostat -0.005 | silmitasertib 0.086 | [5] -0.143 | [6] -0.077

MLST8 (UniProt Q9BVC4)
Chain of UniProt Q9BVC4 (Q9BVC4 whole entry, looked up): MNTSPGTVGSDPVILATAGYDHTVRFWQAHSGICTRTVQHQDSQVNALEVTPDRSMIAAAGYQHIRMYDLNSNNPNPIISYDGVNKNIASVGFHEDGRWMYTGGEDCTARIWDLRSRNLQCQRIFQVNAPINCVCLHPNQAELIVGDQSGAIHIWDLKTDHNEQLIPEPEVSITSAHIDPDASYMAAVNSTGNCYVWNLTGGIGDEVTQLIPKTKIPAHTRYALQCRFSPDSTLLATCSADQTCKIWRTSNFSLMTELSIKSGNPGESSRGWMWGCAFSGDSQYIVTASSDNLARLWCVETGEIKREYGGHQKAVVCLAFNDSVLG
inactive: [1] 0.064 | [2] -0.201 | [3] -0.182 | [4] -0.082 | entinostat 0.127 | citarinostat 0.043 | silmitasertib 0.105 | [5] -0.03 | [6] -0.025

NCBP2AS2 (UniProt Q69YL0)
inactive: [1] -0.21 | [2] -0.161 | [3] -0.312 | [4] -0.157 | entinostat -0.004 | vorinostat 0.024 | citarinostat 0 | silmitasertib 0.024 | [6] -0.046

ORC5 (UniProt O43913)
inactive: [1] -0.322 | [2] -0.188 | [3] -0.253 | [4] -0.058 | entinostat -0.101 | vorinostat 0.139 | citarinostat 0.039 | silmitasertib -0.072 | [6] -0.004

NA isoform 3 (UniProt Q4G0T1)
inactive: [1] -0.114 | [2] -0.207 | [3] 0.015 | [4] -0.02 | entinostat 0.01 | silmitasertib 0.037

OPHN1 (UniProt O60890)
inactive: [1] 0.073 | [2] -0.134 | [3] -0.056 | entinostat -0.084 | vorinostat 0.128 | citarinostat 0.021 | silmitasertib 0.031 | [5] -0.046 | [6] 0.094

MITF (UniProt O75030)
inactive: [1] -0.023 | [2] 0.021 | [3] -0.11 | [4] 0.302 | entinostat -0.048 | vorinostat 0.2 | citarinostat 0.083 | silmitasertib 0.071 | [6] -0.022

MT-ND1 (UniProt P03886)
Chain of UniProt P03886 (P03886 whole entry, looked up): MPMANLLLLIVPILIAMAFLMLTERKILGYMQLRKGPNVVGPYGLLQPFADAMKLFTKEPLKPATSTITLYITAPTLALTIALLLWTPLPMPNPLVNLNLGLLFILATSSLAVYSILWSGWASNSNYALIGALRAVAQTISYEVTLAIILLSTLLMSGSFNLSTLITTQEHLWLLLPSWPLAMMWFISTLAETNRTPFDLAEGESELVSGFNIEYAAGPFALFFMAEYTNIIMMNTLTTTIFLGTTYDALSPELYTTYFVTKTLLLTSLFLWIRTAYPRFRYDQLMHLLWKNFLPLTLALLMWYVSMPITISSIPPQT
inactive: [1] 0.166 | [2] 0.244 | [3] -0.004 | [4] 0.289 | entinostat -0.051 | citarinostat 0.05 | silmitasertib 0.039 | [5] 0.1 | [6] -0.075

NMNAT1 (UniProt Q9HAN9)
inactive: [1] 0.171 | [2] 0.145 | [3] 0.197 | [4] 0.081 | entinostat 0.002 | vorinostat -0.077 | citarinostat -0.033 | silmitasertib 0.201 | [5] 0.259 | [6] -0.174

NFYB (UniProt P25208)
Chain of UniProt P25208 (P25208 whole entry, looked up): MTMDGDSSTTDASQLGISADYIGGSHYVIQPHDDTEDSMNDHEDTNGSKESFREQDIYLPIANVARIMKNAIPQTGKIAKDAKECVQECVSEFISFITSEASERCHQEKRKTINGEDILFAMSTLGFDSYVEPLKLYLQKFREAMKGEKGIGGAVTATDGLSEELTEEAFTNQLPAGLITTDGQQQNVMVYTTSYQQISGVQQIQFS
inactive: [1] -0.022 | [2] 0.102 | [3] -0.074 | [4] 0.069 | entinostat -0.001 | vorinostat -0.038 | citarinostat -0.006 | silmitasertib 0.043 | [6] 0.033

MTOR (UniProt P42345)
active: [3] -0.315
inactive: [1] -0.016 | [2] -0.102 | [4] -0.111 | entinostat 0.042 | vorinostat 0.049 | citarinostat 0.035 | silmitasertib 0.102 | [5] -0.065 | [6] -0.004

NCK1 (UniProt P16333)
inactive: [1] -0.118 | [2] -0.247 | [3] -0.056 | [4] -0.112 | entinostat 0.085 | silmitasertib 0.077 | [5] -0.194

NEDD4 isoform 4 (UniProt P46934)
inactive: [1] -0.043 | [2] -0.027 | [3] -0.187 | [4] -0.074 | entinostat 0.029 | vorinostat -0.04 | citarinostat 0.084 | silmitasertib 0.064 | [5] -0.008 | [6] 0.013

NT5DC1 (UniProt Q5TFE4)
inactive: [1] -0.057 | [2] -0.052 | [3] -0.003 | [4] -0.012 | entinostat -0.037 | vorinostat -0.013 | citarinostat 0.003 | silmitasertib 0.025 | [5] -0.038
active: [6] 0.236

NIPSNAP2 (UniProt C9J7B1)
inactive: [1] -0.009 | [2] 0.175 | [3] -0.017 | entinostat 0.148 | silmitasertib 0.019

NUMBL (UniProt Q9Y6R0)
inactive: [1] -0.101 | [2] 0.016 | [3] -0.154 | [4] 0.002 | entinostat 0.01 | vorinostat 0.078 | silmitasertib -0.037 | [5] 0.016

NIPSNAP3B (UniProt Q9BS92)
inactive: [1] 0.279 | [2] 0.011 | [3] -0.069 | [4] 0.053 | entinostat -0.001 | vorinostat -0.064 | citarinostat 0.137 | silmitasertib -0.022 | [6] -0.09

NPM3 (UniProt O75607)
Chain of UniProt O75607 (O75607 whole entry, looked up): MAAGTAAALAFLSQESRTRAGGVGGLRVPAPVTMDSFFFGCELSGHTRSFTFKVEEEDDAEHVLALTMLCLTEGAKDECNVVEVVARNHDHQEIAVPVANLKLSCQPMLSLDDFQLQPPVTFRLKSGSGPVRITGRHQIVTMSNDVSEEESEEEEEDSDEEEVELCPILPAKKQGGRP
inactive: [1] 0.029 | [2] 0.02 | [3] 0.216 | [4] 0.017 | entinostat -0.019 | vorinostat -0.023 | citarinostat -0.059 | silmitasertib 0.137 | [6] -0.101
